Among the data in PubChem BioAssay AID1256 (The Scripps Research Institute Molecular Screening Center, 2008) are inhibition values, retold here.

Some of the results follow. Unmarked numbers belong to inactive results. Calls of active or inactive are those of the source. Cut-off read from the data, not from the text of the source: active = inhibition above about 20%; inactive = the rest.

As usually defined, the inhibition is the change of the read-out against control, counted positive when it falls.

The target in the assay is Neuropeptide Y receptor type 1 (Homo sapiens) (UniProt P25929). Nature of the assay: NPY-Y1 receptor antagonists, selectivity check, counter-screen for NPY-Y2 antagonist project, cell-based (AID 1256).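 Note: cells challenged with NPY then isoproterenol with cAMP sensed through a CNG channel.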 As to conditions: cell-based NPY-Y1 antagonism counterscreen; at 3.6 µM; active compounds read high. A general note: A counterscreen serves to expose hits that act by an unwanted route or on another target.
Chain of Neuropeptide Y receptor type 1 (Homo sapiens) (P25929 whole entry, looked up): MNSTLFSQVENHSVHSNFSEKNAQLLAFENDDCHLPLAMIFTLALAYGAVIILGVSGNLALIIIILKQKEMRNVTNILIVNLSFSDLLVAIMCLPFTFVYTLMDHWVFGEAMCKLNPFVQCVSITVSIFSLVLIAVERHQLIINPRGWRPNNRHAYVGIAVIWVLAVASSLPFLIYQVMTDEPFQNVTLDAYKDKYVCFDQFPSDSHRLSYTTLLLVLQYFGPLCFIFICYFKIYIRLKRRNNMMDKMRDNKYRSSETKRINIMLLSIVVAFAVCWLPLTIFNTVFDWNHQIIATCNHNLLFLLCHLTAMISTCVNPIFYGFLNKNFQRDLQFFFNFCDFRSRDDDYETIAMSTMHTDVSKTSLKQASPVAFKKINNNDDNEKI
For `Cc1cc(C)nc(-n2ncc3c2CC(c2ccc(C(C)C)cc2)CC3=O)n1` (stereo unspecified), the inhibition was 20.4% (active). As to `Cc1cccc(OCC(O)Cn2c(=N)n(CCN3CCOCC3)c3ccccc32)c1` (stereo unspecified), the inhibition was 4.2%. `CCOC(=O)C(C)Sc1nc2ccccc2c(=O)n1CC1CCCCC1` (stereo unspecified): the inhibition was 7.75%. For the molecule `Cc1ccc(C2=NN(C)c3nc4ccccc4n3C2)cc1`, the inhibition is 8.4%.

In the case of `O=C(CC(O)(C(F)(F)F)C(F)(F)F)Nc1ccc(Cl)c(Cl)c1`, the inhibition is 20.5% (active).

Take `O=C(Nc1nnc(SCc2c(Cl)cccc2Cl)s1)C1CCCO1` (stereo unspecified): the inhibition is 12.1%. In the case of `COc1ccc(NC(=O)/C(Cl)=C(/Cl)S(=O)Cc2ccc(C)cc2)cn1` (stereo unspecified), the inhibition is 42.1% (active). On to `CCCCCNC(=O)Cc1ccc(OC)cc1`, for which the inhibition was 1.16%.

For `Cc1cc(C(=O)OCC(=O)N2c3ccccc3NC(=O)C2(C)C)c(C)n1-c1ccccc1`, the inhibition was 5.21%.

For `O=C(Oc1ccccc1)Oc1ccc2c(c1)oc(=O)c1ccccc12`, the inhibition is 3.68%.

On to `COc1ccc(/C=C/C(=O)NC(=S)NN2CCCCC2c2cccnc2)cc1` (stereo unspecified), for which the inhibition was 29.1% (active). In the case of `c1ccc(-c2cc3c(NCC4COc5ccccc5O4)ncnc3s2)cc1` (stereo unspecified), the inhibition was 19.3%. On to `O=C1CC(c2cccc(Cl)c2)CC(O)=C1C=Nc1ccccc1` (stereo unspecified), for which the inhibition is 17.3%. With `N#Cc1ccc(N2Cc3ccccc3/C2=N/C(=O)Nc2ccc(Cl)cc2)cc1`, the inhibition was 100% (active). On to `CCOc1ccc(C(O)Cn2c(=N)n(CCN3CCCCC3)c3ccccc32)cc1` (stereo unspecified), for which the inhibition was 13.1%. In the case of `CCOc1ccc(S(=O)(=O)N/N=C(\C)c2ccc(Cl)c(Cl)c2Cl)cc1` it was 17.7%.
